Records with an inconclusive call do not appear. Some structures have more than one record in an assay (separate samples or runs), and their calls can disagree. Active and inactive are the calls of the source. Rule for the calls: active = hit-call score of the fitted dose curve at least 0.9, where 1 is the maximum; inconclusive = response in the unintended direction; inactive = score below 0.9.
Molecular target: Retinoic acid receptor RXR-alpha (Homo sapiens) (UniProt P19793)
Assay: OT_NURR1_NURR1RXRa_1440: Odyssey Thera (OT) 24-hour HEK293T Protein Complementation Assay for Nurr1/retinoid X receptor (RXR) (AID 2283386)
Outline: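 HEK293T cells were dosed with compound and read 24 h later by fluorescence intensity in a protein-fragment complementation format, where Nurr1–RXRα interaction reconstitutes a split reporter. Activity was fitted as gain of signal relative to DMSO baseline.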

Retinoic acid receptor RXR-alpha (Homo sapiens), sequence (P19793 whole entry, looked up): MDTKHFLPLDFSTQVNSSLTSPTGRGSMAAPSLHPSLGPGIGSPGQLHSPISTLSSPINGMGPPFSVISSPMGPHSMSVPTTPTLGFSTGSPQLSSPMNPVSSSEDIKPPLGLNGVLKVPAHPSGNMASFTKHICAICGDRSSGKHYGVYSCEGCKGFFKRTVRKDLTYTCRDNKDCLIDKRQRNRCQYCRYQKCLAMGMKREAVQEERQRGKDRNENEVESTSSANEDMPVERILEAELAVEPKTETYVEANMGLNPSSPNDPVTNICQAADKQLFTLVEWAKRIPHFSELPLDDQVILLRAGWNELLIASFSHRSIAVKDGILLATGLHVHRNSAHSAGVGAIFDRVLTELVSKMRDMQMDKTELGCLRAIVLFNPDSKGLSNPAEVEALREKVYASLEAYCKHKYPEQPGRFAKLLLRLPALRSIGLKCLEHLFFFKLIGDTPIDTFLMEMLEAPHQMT

Which outcome does the source give for `CN(C)C(=O)Nc1cccc(C(F)(F)F)c1` here?
Its outcome is “inactive”.

How did the outcome turn out when `CCCCN(CC)c1c([N+](=O)[O-])cc(C(F)(F)F)cc1[N+](=O)[O-]` was run?
The outcome was “inactive”.

For `CCOP(=S)(OCC)Oc1ccc([N+](=O)[O-])cc1`, which outcome is on record?
The outcome was “inactive”.

What does the source list for `C=C(C)[C@H]1Cc2c(ccc3c2O[C@@H]2COc4cc(OC)c(OC)cc4[C@@H]2C3=O)O1`?
AC50: 22.2 µM (active); outcome: inactive

How did the outcome turn out when `CCOP(=O)(NC(C)C)Oc1ccc(SC)c(C)c1` (centres undefined) was run?
Its outcome is “inactive”.

How did the outcome turn out when `COc1ccc(C(=CC(=O)N2CCOCC2)c2ccc(Cl)cc2)cc1OC` was run?
The outcome was “inactive”.

How did the outcome turn out when `CC1(C(=O)Nc2ccc(O)c(Cl)c2Cl)CCCCC1` was run?
The outcome was “inactive”.

`C[N+]1(C)CCCCC1` was tested. Which outcome did it give?
Its outcome is “inactive”.

`CN(C)NC(=O)CCC(=O)O` was tested. Which outcome did it give?
The outcome was “inactive”.

How did the AC50 turn out when `CN(C)[C@@H]1C(=O)C(C(N)=O)=C(O)[C@@]2(O)C(=O)C3=C(O)c4c(O)cccc4[C@@](C)(O)[C@H]3[C@H](O)[C@@H]12` was run?
The AC50 was 23.7 µM (active).

What about the outcome of the same compound?
The outcome was “inactive”.

For `Cc1ccn2nc(S(=O)(=O)Nc3c(F)cccc3F)nc2n1`, which outcome is on record?
Its outcome is “inactive”.

For `CCOC(=O)COc1cc(-c2nn(C)c(OC(F)F)c2Cl)c(F)cc1Cl`, which outcome is on record?
The outcome was “inactive”.

`COP(=O)(NC(C)=O)SC` (centres undefined) was tested. Which outcome did it give?
Its outcome is “inactive”.

Molecular target: Peroxisome proliferator-activated receptor gamma (Homo sapiens) (UniProt P37231)
Assay: OT_PPARg_PPARgSRC1_0480: Odyssey Thera (OT) 8-hour Protein-Complementation Assay for Peroxisome Proliferator-activated Receptor Gamma / SRC-1 Co-activator (AID 2283387);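 note: nuclear to cytoplasmic split Venus YFP fluorescence ratio reporting PPARg SRC-1 interaction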
Outline: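 HEK293T transiently transfected with PPARg and SRC-1 fused to Venus YFP fragments, compounds 8 h at 37C. Fixed, Draq5-stained cells imaged; nuclear/cytoplasmic 488 nm fluorescence ratio over at least 350 cells per image; gain fitted versus DMSO.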

Peroxisome proliferator-activated receptor gamma (Homo sapiens), sequence (P37231 whole entry, looked up): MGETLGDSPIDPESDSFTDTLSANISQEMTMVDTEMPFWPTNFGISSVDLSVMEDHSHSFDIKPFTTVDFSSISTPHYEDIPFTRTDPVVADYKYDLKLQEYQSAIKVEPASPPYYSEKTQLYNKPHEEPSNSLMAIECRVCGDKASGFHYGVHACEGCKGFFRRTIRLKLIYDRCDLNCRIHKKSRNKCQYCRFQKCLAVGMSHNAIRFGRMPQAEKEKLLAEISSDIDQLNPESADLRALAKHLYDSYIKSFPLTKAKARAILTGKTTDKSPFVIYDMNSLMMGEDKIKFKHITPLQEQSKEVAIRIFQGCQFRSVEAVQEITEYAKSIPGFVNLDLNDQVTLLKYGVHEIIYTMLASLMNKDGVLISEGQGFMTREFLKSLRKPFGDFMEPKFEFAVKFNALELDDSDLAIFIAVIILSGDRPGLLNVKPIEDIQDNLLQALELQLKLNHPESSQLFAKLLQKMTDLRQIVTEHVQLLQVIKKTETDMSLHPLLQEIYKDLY

`CCOP(=S)(Oc1cnc(C(C)(C)C)nc1)OC(C)C` (centres undefined) was tested. Which outcome did it give?
Its outcome is “inactive”.

For `C#CCC1=C(C)C(OC(=O)C2C(C=C(C)C)C2(C)C)CC1=O` (centres undefined), which outcome is on record?
The outcome was “inactive”.

How did the outcome turn out when `CCCSP(=O)(OCC)SCCC` was run?
Its outcome is “inactive”.

How did the outcome turn out when `C[Si](Cn1cncn1)(c1ccc(F)cc1)c1ccc(F)cc1` was run?
The outcome was “inactive”.

For `CNC(=O)ON=C(C)SC`, which outcome is on record?
The outcome was “inactive”.

How did the outcome turn out when `CNc1cnn(-c2cccc(C(F)(F)F)c2)c(=O)c1Cl` was run?
Its outcome is “inactive”.

Which outcome does the source give for `CCCCSP(=O)(SCCCC)SCCCC` here?
Its outcome is “inactive”.

With `CCOC(=O)CC(SP(=O)(OC)OC)C(=O)OCC` (centres undefined) as the compound, how does the outcome read?
The outcome was “inactive”.

`CCCCOC(=O)[C@@H](C)Oc1ccc(Oc2ccc(C#N)cc2F)cc1` was tested. Which outcome did it give?
Its outcome is “inactive”.

`CCCSP(=O)(OCC)Oc1ccc(Br)cc1Cl` (centres undefined) was tested. Which outcome did it give?
The outcome was “inactive”.

`CON=C(C(=O)OC)c1ccccc1CON=C(C)c1cccc(C(F)(F)F)c1` was tested. Which outcome did it give?
The outcome was “inactive”.

How did the outcome turn out when `CCC(CC)Nc1c([N+](=O)[O-])cc(C)c(C)c1[N+](=O)[O-]` was run?
Its outcome is “inactive”.

For `CSc1nc(NC(C)C)nc(NC(C)C)n1`, which outcome is on record?
Its outcome is “inactive”.

How did the outcome turn out when `CNC(=O)ON=C(SC)C(=O)N(C)C` was run?
The outcome was “inactive”.

`CCNc1nc(Cl)nc(NC(C)(C)C#N)n1` was tested. Which outcome did it give?
The outcome was “inactive”.

Which outcome does the source give for `O=c1ccc(=O)[nH][nH]1` here?
Its outcome is “inactive”.

With `S=C1NCCN1` as the compound, how does the outcome read?
The outcome was “inactive”.

Which outcome does the source give for `CC(COc1ccc(Oc2ccccc2)cc1)Oc1ccccn1` (centres undefined) here?
The outcome was “inactive”.

Which outcome does the source give for `CCOP(=S)(OCC)OC(Cl)C(Cl)(Cl)Cl` (centres undefined) here?
Its outcome is “inactive”.

How did the outcome turn out when `COc1cccc(C(=O)NN(C(=O)c2cc(C)cc(C)c2)C(C)(C)C)c1C` was run?
The outcome was “inactive”.

Which outcome does the source give for `CCc1cccc(C)c1N(C(=O)CCl)C(C)COC` (centres undefined) here?
Its outcome is “inactive”.

With `CN(C)C(=O)Nc1cccc(C(F)(F)F)c1` as the compound, how does the outcome read?
The outcome was “inactive”.

Which outcome does the source give for `CCCCN(CC)c1c([N+](=O)[O-])cc(C(F)(F)F)cc1[N+](=O)[O-]` here?
Its outcome is “inactive”.

How did the outcome turn out when `CCOP(=S)(OCC)Oc1ccc([N+](=O)[O-])cc1` was run?
The outcome was “inactive”.

For `C=C(C)[C@H]1Cc2c(ccc3c2O[C@@H]2COc4cc(OC)c(OC)cc4[C@@H]2C3=O)O1`, which outcome is on record?
Its outcome is “inactive”.

Which outcome does the source give for `CCOP(=O)(NC(C)C)Oc1ccc(SC)c(C)c1` (centres undefined) here?
The outcome was “inactive”.

`COc1ccc(C(=CC(=O)N2CCOCC2)c2ccc(Cl)cc2)cc1OC` was tested. Which outcome did it give?
The outcome was “inactive”.

Which outcome does the source give for `CC1(C(=O)Nc2ccc(O)c(Cl)c2Cl)CCCCC1` here?
The outcome was “inactive”.

Which outcome does the source give for `C[N+]1(C)CCCCC1` here?
The outcome was “inactive”.

`CN(C)NC(=O)CCC(=O)O` was tested. Which outcome did it give?
Its outcome is “inactive”.

How did the outcome turn out when `CN(C)[C@@H]1C(=O)C(C(N)=O)=C(O)[C@@]2(O)C(=O)C3=C(O)c4c(O)cccc4[C@@](C)(O)[C@H]3[C@H](O)[C@@H]12` was run?
Its outcome is “inactive”.

`Cc1ccn2nc(S(=O)(=O)Nc3c(F)cccc3F)nc2n1` was tested. Which outcome did it give?
The outcome was “inactive”.

With `CCOC(=O)COc1cc(-c2nn(C)c(OC(F)F)c2Cl)c(F)cc1Cl` as the compound, how does the outcome read?
Its outcome is “inactive”.

How did the outcome turn out when `COP(=O)(NC(C)=O)SC` (centres undefined) was run?
Its outcome is “inactive”.
